PubChem BioAssay AID2501 (Southern Research Specialized Biocontainment Screening …, 2010)
In all, about 2,200 compounds went through this assay and about 1,200 (55%) were called active. No cut-off is given here; in the data, nearly all actives have IC50 up to about 92 µM. The set was probably picked from earlier hits. The list shows a part of the results.

Assay: counter assay for TAg ATPase ADP read-out – biochemical, ADP-Hunter, fluorescence, counter-screen (AID 2501);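 note: purified T antigen ATPase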;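 for inhibition: 0% = enzyme with vehicle and 100% = reference inhibitor wells; higher means more inhibition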
Conditions: series mostly up to 100 µM; inhibition: at the top concentration

| SMILES | IC50 | inhibition |
| --- | --- | --- |
| COc1ccc(CN2C(=O)NC(=O)/C(=C/c3ccoc3)C2=O)cc1 | – | 8.61% (inactive) |
| O=c1cc(-c2ccc(O)c(O)c2)oc2cc(O)cc(O)c12 | 8.07 µM (active) | – |
| O=C(O)CCn1cc(C=C2C(=O)NC(=S)NC2=O)c(-c2cccc(Cl)c2)n1 | – | 11.7% (inactive) |
| O=C(O)c1cccc2c1NC(C(=O)O)C1CC(Sc3ccccc3[N+](=O)[O-])C(Cl)C21 (configuration not stated) | – | -28.6% (inactive) |
| O=c1[nH]c(=S)n(C2CC2)c(O)c1/C=N/Nc1ccccc1 | 3.94 µM (active) | – |
| O=C(CN1CCCC1=O)N1CCOCC1 | inactive | – |
| O=c1cc(-c2ccc(O)c(O)c2)oc2c(C3O[C@H](CO)[C@@H](O)[C@H](O)[C@H]3O)c(O)cc(O)c12 (some centres not stated) | 4.81 µM (active) | – |
| O=c1[nH]sc2cc(F)ccc12 | – | 7.46% (inactive) |
| O=C1NC(=O)N(c2ccc(Cl)cc2)C(=O)/C1=C\c1ccc(Sc2nc3ccccc3[nH]2)o1 | – | 21.8% (inactive) |
| O=C1NC(=O)C(=Cc2csc3ccccc23)C(=O)N1 | – | 4.76% (inactive) |
| COc1cc2c(cc1OC)CC[N+](C)=C2 | – | 10.2% (inactive) |
| O=c1[nH]c(=S)n(-c2ccccc2F)c(O)c1C=Nc1ccc(N2CCOCC2)cc1 | 5.34 µM (active) | – |
| CN1CCc2cc(O)cc3c2[C@H]1Cc1ccc(O)c(O)c1-3 | – | -56.5% (inactive) |
| O=C1NC(=O)C(=Cc2ccc(-c3ccc(F)cc3O)o2)C(=O)N1 | – | -9.03% [at 50 µM] (inactive) |
| CNC(=O)Oc1ccc2ncccc2c1 | 24.1 µM (active) | – |
| Cc1ccc(/C=C2\C(=O)NC(=S)N(c3cccc(F)c3)C2=O)o1 | – | 3.87% (inactive) |
| CCC(C)N1C(=O)NC(=O)C2(Cc3c(ccc4ccccc34)N(C)C2)C1=O (configuration not stated) | 23.3 µM (active) | – |
| Cc1cccc(N2C(=O)NC(=O)/C(=C/c3ccc(-c4ccc(C(=O)O)c(Cl)c4)o3)C2=O)c1 | – | -17.8% (inactive) |
| NS(=O)(=O)c1ccc(-c2ccc(C=C3C(=O)NC(=O)NC3=O)o2)cc1 | – | 14% (inactive) |
| COP(=S)(OC)SCN1C(=O)c2ccccc2C1=O | – | 1.36% (inactive) |
| CN1CCN(/N=C/c2c[nH]c3ccccc23)CC1 | 6.59 µM (active) | – |
| CC(Cc1ccccc1Sc1ccc(O)cc1)N(C)C (configuration not stated) | 1.99 µM (active) | – |
| Cc1cc(C=C2C(=O)N(C)C(=S)N(C)C2=O)c(C)n1-c1ccncc1 | – | 1.6% (inactive) |
| C[CH2][Hg][S]c1ccccc1C(=O)O | – | 16.9% [at 50 µM] (inactive) |
| C=C1C(=O)O[C@H]2[C@H]1[C@H](OC(=O)CC(=O)O[C@@H]1C[C@@H](C)[C@@H]3C=CC(=O)[C@@]3(C)[C@H]3OC(=O)C(=C)[C@H]13)C[C@@H](C)[C@H]1C=CC(=O)[C@]12C | – | -28.2% (inactive) |

| SMILES | IC50 | inhibition |
| --- | --- | --- |
| CN1C(=O)NC(=O)/C(=C/c2ccc([N+](=O)[O-])o2)C1=O | – | 6.64% (inactive) |
| CCOC(=O)CSCCOc1ccc(C=C2C(=O)NC(=O)NC2=O)cc1OC | – | -17.2% (inactive) |
| COc1cc2c(cc1O)CC[n+]1cc3c(OC)c(OC)ccc3cc1-2 | 4.22 µM (active) | – |
| CNC(C)Cc1ccccc1Sc1ccc(O)cc1 (configuration not stated) | 2.47 µM (active) | – |
| COc1ccc(N2C(=O)/C(=C/c3ccc(C)o3)C(=O)NC2=S)c(OC)c1 | – | -2.21% (inactive) |
| CCCNC(=O)N1C2CCC1CC(O)(c1cccnc1)C2 (configuration not stated) | – | -23% (inactive) |
| O=C1NC(=O)N(Cc2ccco2)C(=O)/C1=C/c1cccn1CCOc1ccccc1Cl | – | -6.99% (inactive) |
| Cc1ccc2c(c1)=C/C(=C\c1c(O)[nH]c(=O)[nH]c1=O)C(=O)N=2 | – | 1.86% (inactive) |
| Oc1cc2c(cc1O)[C@H]1c3ccccc3CN[C@@H]1CC2 | – | -74.2% (inactive) |
| CN(c1ccc(OCC(=O)N2CCN(C/C=C/c3ccccc3)CC2)cc1)S(=O)(=O)c1cccs1 | – | 28.9% (inactive) |
| CCOc1ccccc1N1C(=O)NC(=O)/C(=C/c2ccc3c4c(cccc24)CC3)C1=O | – | 5.91% (inactive) |
| NC(N)=Nc1ccc2[nH]c3c(c2c1)C[C@@]1(O)[C@H]2Cc4ccc(O)c5c4[C@@]1(CCN2CC1CC1)[C@H]3O5 | – | 7.88% (inactive) |
| CCN(CC)c1ccc(/C=C2\C(=O)NC(=O)N(Cc3ccco3)C2=O)cc1 | – | 11.5% (inactive) |
| COc1cc(/C=C2\C(=O)NC(=O)N(CCc3ccc(F)cc3)C2=O)ccc1O | 6.23 µM (active) | – |
| Cc1cccc(OCCn2cccc2/C=C2/C(=O)NC(=O)N(Cc3ccco3)C2=O)c1 | – | 23.1% (inactive) |
| O=C1NC(=O)N(c2ccc(Br)cc2)C(=O)/C1=C/c1ccsc1 | – | -9.71% (inactive) |
| O=C1NC(=O)C(=Cc2ccccc2OCCOc2ccc([N+](=O)[O-])cc2)C(=O)N1 | – | 21.8% (inactive) |
| CCN(CC)c1ccc(N=Cc2c(O)n(-c3ccccc3C)c(=O)[nH]c2=O)cc1 | 7.13 µM (active) | – |
| CCCCN1C(=O)/C(=C/C=C/c2ccco2)C(=O)NC1=S | – | -21.3% (inactive) |
| O=c1c(O)c(-c2ccc(O)c(O)c2)oc2cc(O)cc(O)c12 | 98.5 µM (active) | – |
| CCOc1cccc(OCC)c2c(C)[n+](CC3CCCO3)c(C)c1-2 (configuration not stated) | – | -27.2% (inactive) |
| C=CCN1C(=O)/C(=C/c2cc(C)n(-c3cccnc3)c2C)C(=O)NC1=S | – | -0.68% (inactive) |
| Cc1ccccc1-n1c(C)cc(/C=C2/C(=O)NC(=O)N(Cc3ccco3)C2=O)c1C | – | 12.9% (inactive) |
| O=C1NC(=O)N(c2ccccc2)C(=O)/C1=C\C=C\c1ccccc1 | – | 24% (inactive) |
| O=C1NC(=O)C(=Cc2cc3c(cc2[N+](=O)[O-])OCO3)C(=O)N1 | – | -5.04% (inactive) |

| SMILES | IC50 | inhibition |
| --- | --- | --- |
| C1=Cc2ccccc2Nc2ccccc21 | 4.79 µM (active) | – |
| O=C1NC(=O)N(c2ccccc2)C(=O)/C1=C/c1ccc([N+](=O)[O-])s1 | – | 6.79% (inactive) |
| COc1ccc(-n2c(/C=C/c3ccc(O)c(O)c3)nc3ccccc3c2=O)cc1 | 24.2 µM (active) | – |
| COc1cc2c(cc1OC)-c1c(OC)c(OC)cc3c1[C@H](C2)[N+](C)(C)CC3 | – | 6.19% (inactive) |
| O=C1NC(=O)N(c2ccccc2)C(=O)/C1=C\c1ccc([N+](=O)[O-])s1 | – | 18.4% (inactive) |
| NS(=O)(=O)c1ccc(-c2ccc(C=C3C(=O)NC(=S)NC3=O)o2)cc1 | – | -13.7% (inactive) |
| O=C1NC(=O)C(=Cc2ccc(OCCOc3ccc([N+](=O)[O-])cc3)cc2)C(=O)N1 | – | -3.74% (inactive) |
| CN(C)c1ccc(NC(=O)CN2CCC(O)(c3ccccc3)CC2)cc1 | 2.88 µM (active) | – |
| COc1cc(C=C2C(=O)NC(=O)NC2=O)ccc1O | 19.6 µM (active) | – |
| CCN1C(=O)C(=C/C=C/c2ccco2)C(=O)N(CC)C1=S | – | -52.2% (inactive) |
| Cc1ccc(N2C(=O)NC(=O)/C(=C/c3ccc(-c4ccc(C(=O)O)c(Cl)c4)o3)C2=O)cc1 | – | 3.2% (inactive) |
| CCOc1ccc(N2C(=O)NC(=O)/C(=C\c3ccccc3[N+](=O)[O-])C2=O)cc1 | – | 19.3% (inactive) |
| Cc1cc(/C=C2\C(=O)NC(=O)N(c3ccc(Cl)cc3)C2=O)c(C)n1-c1sc2c(c1C#N)CCCC2 | – | -16.8% (inactive) |
| O=c1[nH]c(=O)n(Cc2ccccc2)c(O)c1/C=C1\C=Nc2ccccc21 | – | -2.85% (inactive) |
| CCN1CCN(c2ccc(N)cc2C)CC1 | 4 µM (active) | – |
| Oc1ccc(/C=N/NP(=S)(c2ccccc2)c2ccccc2)cc1O | 35.3 µM (active) | – |
| O=C1NC(=S)NC(=O)C1=Cc1ccc(Br)s1 | – | 6.21% (inactive) |
| O=C1NC(=O)C(=Cc2ccc(-c3cc(Cl)ccc3[N+](=O)[O-])o2)C(=O)N1 | – | 2.85% (inactive) |
| Cc1ccc(N2C(=O)NC(=O)/C(=C\C=C\c3ccco3)C2=O)cc1C | – | 29.6% (inactive) |
| O=C1NC(=O)C(=Cc2ccc(-c3ccccc3[N+](=O)[O-])o2)C(=O)N1 | – | 11.2% (inactive) |
| Nc1ccc2c(c1)Cc1ccccc1-2 | 4.77 µM (active) | – |
| CCN(CC)c1ccc(N=Cc2c(O)n(-c3cc(OC)ccc3OC)c(=O)[nH]c2=O)cc1 | 6.82 µM (active) | – |
| CCN1C(=O)/C(=C\c2ccc([N+](=O)[O-])s2)C(=O)NC1=S | – | 28.9% (inactive) |
| COc1cccc(N2C(=O)NC(=O)/C(=C\c3ccc([N+](=O)[O-])s3)C2=O)c1 | – | 17.5% (inactive) |
| C[C@]12CC[C@@H]3c4ccc(O)c(O)c4CC[C@H]3[C@@H]1CC[C@@H]2O | – | -196% (inactive) |

| SMILES | IC50 | inhibition |
| --- | --- | --- |
| N/C(=N\[N+](=O)[O-])N/N=C/c1ccc(O)cc1 | 2.93 µM (active) | – |
| O=C1NC(=S)NC(=O)C1=Cc1ccc2c(c1)CCN2CCCCl | – | 8.61% (inactive) |
| CCCCC(=O)N/N=C/c1c(O)n(Cc2ccco2)c(=O)[nH]c1=O | – | 9.68% (inactive) |
| COc1ccc(/C=C2/C(=O)NC(=O)N(Cc3ccco3)C2=O)cc1 | – | 9.99% (inactive) |
| Cc1nc2cc([N+](=O)[O-])ccc2c(=O)n1-c1ccc(Br)cc1 | – | -52.8% (inactive) |
| O=C1NC(=O)N(c2ccccc2F)C(=O)/C1=C/c1ccc(Sc2nc3ccccc3[nH]2)o1 | – | 11.5% (inactive) |
| Cc1ccccc1-n1c(O)c(C=Nc2ccc(N(C)C)cc2)c(=O)[nH]c1=O | 5.9 µM (active) | – |
| O=c1c2ccccc2[se]n1-c1ccccc1 | 10.9 µM (active) | – |
| CCCN1CCc2cc(O)cc3c2[C@H]1Cc1ccc(O)c(O)c1-3 | – | -61.6% (inactive) |
| CCc1c(C)nc(N)nc1N1N=C1SC(C(C)=O)C(C)=O | – | 9.54% (inactive) |
| CN1C(=O)/C(=C/C=C/c2ccco2)C(=O)NC1=S | – | 0.73% (inactive) |
| N/C(=N\N=C\c1ccc(O)cc1O)N[N+](=O)[O-] | 4.1 µM (active) | – |
| COc1ccc(CN2C(=O)NC(=O)/C(=C/c3ccc([N+](=O)[O-])o3)C2=O)cc1 | – | 26.2% (inactive) |
| O=C1NC(=O)N(CCc2ccc(F)cc2)C(=O)/C1=C/c1ccco1 | – | 11.4% (inactive) |
| O=C1NC(=S)NC(=O)C1=Cc1cccn1-c1ccc(O)cc1 | – | 20.7% [at 50 µM] (inactive) |
| Oc1ccc(C[C@H]2NCCc3cc(O)c(O)cc32)cc1O | – | -137% (inactive) |
| O=C1NC(=O)N(c2ccccc2)C(=O)/C1=C\c1ccc2c3c(cccc13)CC2 | – | 2.57% (inactive) |
| O=C(O)CCC(=O)NCCC1=c2ccccc2=N/C1=C\c1c(O)n(Cc2ccc(F)cc2)c(=S)[nH]c1=O | – | -17.4% (inactive) |
| N#CSCC(=O)N1c2ccccc2CCc2ccccc21 | – | -23.4% (inactive) |
| CN(C)c1ccc(C=C2C(=O)NC(=S)NC2=O)cc1[N+](=O)[O-] | – | -11.9% (inactive) |
| CCN(CC)C(=O)c1ccc2c(c1)C1C(Cl)C(Sc3ccccc3[N+](=O)[O-])CC1C(C(=O)O)N2 (configuration not stated) | – | -62% (inactive) |
| COc1cc2c(ccc3cc(OC)c(OC)c(O)c32)cc1O | 39.6 µM (active) | – |
